Screening results deposited in PubChem by National Center for Advancing Translational Sciences (NCATS).
BAZ2B inh = BAZ2B (human) inhibition; Potency, µM (top dose mostly 114 µM), for inactives: at the top dose activity change, negative = inhibition, hits mostly inhibitors; Q9UIF8; AID 504333; 360,000 compounds, 4.4% hits; AlphaScreen BAZ2B-H3K14Ac peptide displacement; note: % is set by controls: 0 for no effect and ±100 for the full control effect; nearly all actives have a fitted effect of over 60% in size
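Multi-concentration screen (max 110 uM) measuring displacement of acetylated histone H3 peptide from BAZ2B by AlphaScreen, using 50 nM protein, 50 nM peptide and 10 ug/mL streptavidin donor plus Ni-chelate acceptor beads.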
GLS inhibitor = inhibitors of human glutaminase (GLS); GLS enzymatic activity, qHTS titration; Potency, µM (series often up to 45.5 µM), for the others: top-dose activity change, negative = inhibition, usual class: inhibitors; 410,000 compounds, 0.21% hits; note: % is set by controls: 0 for no effect and ±100 for the full control effect
Target sequence (O94925 whole entry, looked up): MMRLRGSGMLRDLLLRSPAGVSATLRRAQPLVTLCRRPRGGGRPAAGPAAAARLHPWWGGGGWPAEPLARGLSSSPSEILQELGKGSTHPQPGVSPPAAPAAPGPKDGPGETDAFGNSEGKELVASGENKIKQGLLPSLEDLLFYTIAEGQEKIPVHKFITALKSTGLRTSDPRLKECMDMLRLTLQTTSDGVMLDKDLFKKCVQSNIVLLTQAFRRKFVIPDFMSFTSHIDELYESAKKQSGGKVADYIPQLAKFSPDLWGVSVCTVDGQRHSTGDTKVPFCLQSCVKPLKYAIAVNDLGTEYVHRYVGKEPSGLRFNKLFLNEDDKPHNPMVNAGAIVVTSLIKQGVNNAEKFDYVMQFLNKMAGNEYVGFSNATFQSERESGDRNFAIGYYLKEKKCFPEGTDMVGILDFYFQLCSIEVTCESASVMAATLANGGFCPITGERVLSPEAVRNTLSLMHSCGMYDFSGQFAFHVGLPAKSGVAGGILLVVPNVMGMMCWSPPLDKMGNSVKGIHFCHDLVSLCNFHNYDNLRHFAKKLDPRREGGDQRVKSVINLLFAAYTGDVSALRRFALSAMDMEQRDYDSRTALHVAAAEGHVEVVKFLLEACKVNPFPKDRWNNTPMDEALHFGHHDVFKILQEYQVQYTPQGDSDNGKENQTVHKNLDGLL
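Enzyme dispensed in phosphate buffer (45 mM, pH 8.2, 0.02% Tween-20), compounds pinned in, then 1 mM L-glutamine solution and the glutamate oxidase–HRP–Amplex Red mix added; fluorescence read immediately and again after 30 min at room temperature.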
HP1b chromo inh = inhibitors of HP1-beta chromodomain binding to methylated histone tails; P83916; AlphaScreen HP1-beta / biotin-H3K9me3 peptide binding; Potency, µM (series often up to 114 µM), for the others: at the highest dose activity change, negative = inhibition, most hits filed as inhibitors; 390,000 compounds, 0.56% hits; note: nearly all actives have a fitted effect of over 70% in size
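AlphaScreen: HP1-beta (50 nM) preformed 30 min with biotin-H3(1-18)K9me3 peptide (50 nM) in PBS pH 7.4, 0.01% Tween-20. Compound added for 30 min at RT, then streptavidin donor/nickel chelate acceptor beads (10 ug/mL) for 30 min.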
G9a inh = blocks human histone lysine methyltransferase G9a. G9a H3K9 monomethylation, AlphaScreen, 2 h. Potency, µM (top dose mostly 102 µM), for inactives: at the highest dose activity, negative = inhibition, usual class: inhibitors. 350,000 compounds, 8.8% hits; note: % is set by controls: 0 for no effect and ±100 for the full control effect; nearly all actives have a fitted effect of over 75% in size
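AlphaScreen read-out: biotin-H3K9 peptide (500 nM) methylation by 20 nM enzyme with 20 uM SAM, 2 h at room temperature after 15 min compound preincubation; anti-monomethyl H3K9 antibody plus donor/acceptor beads, 10 min dark.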
JMJD2A Tudor = blocks the human JMJD2A Tudor domain | AlphaScreen JMJD2A-Tudor / H3K4me3 peptide binding | Potency, µM (top dose mostly 114 µM), inactives show at the highest dose activity change, negative = inhibition, actives largely listed as inhibitors | 390,000 compounds, 4.4% hits | AID 504339; note: % is set by controls: 0 for no effect and ±100 for the full control effect; nearly all actives have a fitted effect of over 50% in size
Active calls of the source: *; ? = inconclusive; nt = not tested or not shown; ! = repeats disagree; [ ] = another dose, or the depositor's remark. Sampled rows, rich in hits. Any-hit rate of the full collection: about 10%. Calls come from the whole dose curve; as a rule, active = well fitted curve in the direction sought with a large enough effect; inconclusive = small, poorly fitted or top-dose-only effect, or another doubt; inactive = no such curve, though single readings can be large; an effect the other way counts as inactive or inconclusive. Potency is the fitted concentration of half-maximal effect.

SMILES	BAZ2B inh	GLS inhibitor	HP1b chromo inh	G9a inh	JMJD2A Tudor
S=C1Nc2ccccc2Sc2ccccc21	?	-1%	?	10µM*	-16%
Cn1c(O)c(C(=O)c2ccccc2F)c(=O)n(C)c1=O	-30%	-2%	28%	11µM*	-17%
CCC[N+]12CCC(CC1)C(C(O)(c1ccccc1)c1ccccc1)C2 (centres undefined)	-3%	-13%	40%	-19%	-2%
CCCN1CCC[C@@H]2Cc3cn[nH]c3C[C@H]21	nt	nt	nt	-3%[59 µM]	nt
OCc1cnc[nH]1	-24%	6%	10%	12µM*!	?
CC(C)CCC(=O)OC1CCC2C3CCC4=CC(=O)CC[C@]4(C)C3CC[C@]12C (some centres undefined)	nt	5%	nt	nt	nt
O=C(CO)[C@@H](O)C(O)[C@@H](O)CO (some centres undefined)	nt	-8%	nt	nt	nt
Cc1ccc(OCCn2cccc2/C=C2/C(=O)NC(=O)N(Cc3ccco3)C2=O)cc1	-35%	-12%	4%	50µM*	-30%
CC1=CC(=O)C2=C(C)C[C@@H](O)[C@@H]3[C@@H](OC(=O)[C@H]3C)[C@H]12	nt	nt	nt	23%[21.5 µM]	nt
CN1CCN(c2ccc(N)cc2Cl)CC1	?	0%	28µM*	40µM*	?
c1ccc(N2[C@@H]3CC[C@H]2c2ccccc2C3)cc1	nt	4%	nt	nt	nt
Clc1ccc(C(c2ccc(Cl)cc2)n2cc[n+](CC(OCc3ccc(Cl)cc3Cl)c3ccc(Cl)cc3Cl)c2)cc1 (centres undefined)	-38%	14µM*	0%	18µM*!	50µM*
O=C(Nc1ccc(Br)cc1C(=O)O)c1ccc2c(c1)C(=O)N(Cc1ccccc1)C2=O	?	3%	-26%	7%	50µM*
C[N+]12CCC(CC1)C(C(O)(c1ccccc1)c1cccs1)C2 (centres undefined)	0%	-1%	15%	14µM*	-31%
C[N+]1(C)CCC(OC(=O)C(c2ccccc2)c2ccccc2)CC1	nt	1%	17%	6.7µM*!	?
CN1CCN(c2ccc(NC(=O)Oc3ccccc3)cc2)CC1	-1%	75%	-1%	3.5µM*	-23%
Nc1c2c(nc3sc4c(c13)CCCC4)CCCC2	-11%	0%	17%	nt	-8%
COc1ccc2c(c1)CC1(CN2C)C(=O)NC(=O)N(c2ccc(C)cc2)C1=O (centres undefined)	?	16%	49%	?	-8%
CC(Cl)(Cl)/C(=N/P(=S)(N1CCOCC1)N1CCOCC1)N1CCOCC1	-9%	-2%	38%	3%	-9%
CN1CCc2cc(O)cc3c2C1Cc1ccc(O)c(O)c1-3 (centres undefined)	nt	nt	nt	0.71µM*	nt
CCCCCn1c(=O)c(C(=O)Nc2cnccn2)c(O)c2ccccc21	14%	26%	9%	nt	45µM*
CCc1ccc(N2C(=O)NC(=O)/C(=C\c3cc(C)n(-c4cc(C(=O)O)cc(C(=O)O)c4)c3C)C2=O)cc1	71µM*	16%	-14%[57 µM]	35µM*	50µM*
COC(=O)CSc1n[nH]c(=S)s1	-28%	-2%	28µM*	7.9µM*	?
CCOP(=O)(OCC)c1nc(-c2ccc(F)cc2)oc1NCc1ccccc1	?	1%	-7%	29%[12.7 µM]	-12%
Cc1cc(/C=C2/C(=O)NC(=O)N(c3ccccc3)C2=O)c(C)n1-c1ccc(F)cc1	nt	-1%	15%	nt	-18%
SMILES	BAZ2B inh	GLS inhibitor	HP1b chromo inh	G9a inh	JMJD2A Tudor
CN1C(=O)/C(=C/C=C/c2ccco2)C(=O)NC1=S	32µM*	nt	11µM*	2.8µM*	?
Cc1ccc(N2C(=O)NC(=O)/C(=C\c3cc(C)n(-c4cc(C(=O)O)cc(C(=O)O)c4)c3C)C2=O)cc1	?	117%	?	35µM*	32µM*
CC1(C)CC2CC(C)(CN2S(=O)(=O)c2cccc(C(=O)OCC(=O)NC(N)=O)c2)C1 (centres undefined)	-4%	1%	68%	0%[0.501 µM]	-6%
CN1C(=O)C2C[C@@]3(Br)c4ccccc4N(OOSc4ccccc4)[C@H]3N2C(=O)[C@@H]1Cc1ccccc1 (some centres undefined)	nt	1%	2%	nt	-28%
CC(C)=CCN1CC[C@@]2(C)c3cc(O)ccc3C[C@@H]1C2C (some centres undefined)	nt	32%	44%	nt	-8%
C=C(C)C(=O)Nc1cccc(C2=NOC3(C2)C[C@H](C(N)=O)N(C(=O)/C=C/C)C3)c1 (some centres undefined)	7.1µM*	-3%	8.9µM*	?	8.9µM*
Oc1cc2c(cc1CN1CCN(c3ccccc3F)CC1)OCO2	?	25%	71µM*	8.9µM*	40µM*
Nc1nc(N)c2nc(CNc3ccc(C(=O)NC(CCC(=O)O)C(=O)O)cc3)cnc2n1 (centres undefined)	-35%	0%	nt	2.7µM*!	nt
NC(=O)c1cn(C2CCCCC2)c2ccccc2c1=O	-9%	-5%	36%	14%	-1%
CN(C)/C=C1/C(=O)NC(=O)N(CCNc2ncc(C(F)(F)F)cc2Cl)C1=O	?	24%	-10%	45µM*	-28%
COc1ccc2[nH]c3c(c2c1)CCN=C3C	45µM*	3%	-29%	8.9µM*	35µM*
Nc1nc(/C(=C/CC(=O)O)C(=O)NC2C(=O)N3C(C(=O)O)=CCSC23)cs1 (centres undefined)	nt	25µM*	nt	-10%[2.33 µM]	nt
O=C(O)Cc1ccccc1	nt	-16%	nt	19%[59 µM]	nt
C=Cc1cc(OC)c2c(c1)c(=O)oc1c2cc(OC)c2c(O)ccc(C3OC(C)C(O)C(C)(O)C3O)c21 (centres undefined)	nt	2%	20%	nt	-1%
CCCC1COC(Cn2cncn2)(c2ccc(Cl)cc2Cl)O1 (centres undefined)	-37%	0%	48%	-7%	-18%[57.1 µM]
O=C1c2ccccc2C(=O)N1SC1CCCCC1	2%	?	-8%	2µM*	?
